# Screens: PubChem, several laboratories
# An excerpt weighted towards active compounds, which were near 4.7% of everything screened.
# PfHsp90 set2: reduces growth (ATP signal) of yeast expressing P. falciparum Hsp90. inhibition, % at 9.4 µM. AID 504621. S. cerevisiae expressing PfHsp90, BacTiter-Glo ATP, 48 h; yeast lacking PDR1 and PDR3 efflux regulators. 310,000 tested, 0.32% active;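 active = every replicate shows inhibition above about 80%, whatever the replicate mean, limit read from the data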;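 note: 0% = DMSO neutral controls and 100% = 20 µM radicicol positive controls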
# ATG4B inh: inhibitors of human ATG4B cysteine protease; AID 504462; inhibition, % at 8.33 µM; 340,000 tested, 0.51% active; Q9Y4P1; ATG4B cleavage of LC3-PLA2, NBD-HPC fluorescence, 1 h; in the data active = inhibition above about 40%
# Target sequence (Q9Y4P1 whole entry, looked up): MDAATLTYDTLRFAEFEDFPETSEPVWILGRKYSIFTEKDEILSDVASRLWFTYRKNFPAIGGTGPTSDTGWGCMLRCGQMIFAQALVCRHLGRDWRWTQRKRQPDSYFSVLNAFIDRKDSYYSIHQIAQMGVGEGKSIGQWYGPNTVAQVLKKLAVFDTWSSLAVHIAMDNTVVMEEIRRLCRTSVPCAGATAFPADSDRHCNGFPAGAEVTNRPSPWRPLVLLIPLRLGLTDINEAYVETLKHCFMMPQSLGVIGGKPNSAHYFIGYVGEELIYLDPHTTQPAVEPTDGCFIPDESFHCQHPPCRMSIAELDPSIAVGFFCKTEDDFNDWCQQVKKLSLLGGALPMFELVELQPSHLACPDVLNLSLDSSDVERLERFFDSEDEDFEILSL
# SKKanGAS inh: blocks kanamycin growth of S. pyogenes SKKanGAS strain; BacTiter-Glo, 6 h; inhibition, % at 7.5 µM; 300,000 tested, 1.3% active; AID 1662;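 active = mean replicate score, as percent of positive control median, at least 50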;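 note: strain carries kanamycin resistance gene driven by streptokinase promoter and grows in 40 µg/ml kanamycin; loss of luminescence reflects streptokinase promoter inhibition or plain growth inhibition; 0% = median of DMSO wells and 100% = positive control at its reference dose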
# TIM10 inh: inhibits growth of TIM10 yeast strain. S. cerevisiae TIM10 strain growth, BacTiter-Glo luminescence, 24 h. inhibition, % at 10 µM. 330,000 tested, 1.4% active. AID 463195;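 active = inhibition of 40% or more at the single tested concentration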;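 note: wild-type TIM10 isogenic control strain grown at permissive 25 °C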
# tim23-1 inh: inhibits growth of tim23-1 mutant yeast; 330,000 tested, 1.3% active; S. cerevisiae tim23-1 growth, BacTiter-Glo luminescence, 24 h; inhibition, % at 20 µM;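 active = growth inhibition of the mutant yeast at or above 50%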;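 note: temperature-sensitive mutant grown at 25 °C; plate controls were DMSO-treated mutant yeast for no effect and medium wells lacking yeast for full effect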
# tim10-1 inh: inhibits growth of tim10-1 mutant yeast | S. cerevisiae tim10-1 ts strain growth, BacTiter-Glo, 24 h | inhibition, % at 20 µM | 330,000 tested, 2.2% active;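 active = inhibition of at least 40%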;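 note: mutant grown at 25 °C; 0% = DMSO wells with yeast and 100% = wells holding no yeast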
# tim10-1 conf: confirmation of tim10-1 mutant yeast growth inhibitors; shares compounds with tim10-1 inh; S. cerevisiae tim10-1 ts strain growth, BacTiter-Glo, 24 h; inhibition, % at 20 µM; 7,400 tested, 56% active; AID 463213;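 active = inhibition of yeast growth at or above a set limit in either of two repeat tests at 20 µM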;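 note: tim10-1 mutant grown at permissive 25 °C to find synthetic lethal compounds; 0% = DMSO yeast wells and 100% = medium wells without yeast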
# TIM10 conf: TIM10 yeast growth inhibition, confirmed | shares compounds with TIM10 inh | S. cerevisiae tim10 strain growth, BacTiter-Glo luminescence, 24 h | inhibition, % at 10 µM | 4,600 tested, 63% active;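 active = inhibition of yeast growth at or above a set limit in either of two replicates at 10 µM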;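 note: this counterscreen used the strain with wild-type TIM10; 0% = yeast with DMSO and 100% = medium wells lacking yeast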
# tim23-1 confirm: tim23-1 yeast growth inhibition, confirmed. inhibition, % at 20 µM. shares compounds with tim23-1 inh. S. cerevisiae tim23-1 growth, BacTiter-Glo luminescence, 24 h. 4,400 tested, 83% active;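 active = inhibition above about 39% in either of two replicate wells at 20 µM, limit read from the data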;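 note: temperature-sensitive tim23-1 mutant grown at 25 °C; 0% = DMSO wells with yeast and 100% = medium wells without yeast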
# The depositor's hits bear a star; x = no result given.
SMILES,PfHsp90 set2,ATG4B inh,SKKanGAS inh,TIM10 inh,tim23-1 inh,tim10-1 inh,tim10-1 conf,TIM10 conf,tim23-1 confirm
O=C(/C(=C/O)N=Nc1ccccc1)c1ccc(Cl)cc1,106*,19,-3,58*,79*,65*,49*,56*,39*
Cc1cccc(/C(N)=N/OC(=O)Cc2cccc3ccccc23)c1,-3,2,8,76*,54*,62*,69*,79*,60*
O=C(Nc1cccc(-c2ccc(F)cc2)c1)C1CCCN(Cc2cccnc2)C1 (stereo not given),-1,-4,-11,7,22,32,x,x,x
CC(CCc1ccccc1)NC(=O)CSc1ccccc1 (stereo not given),3,9,-8,15,19,12,x,x,x
COc1ccc(C(=O)Nc2ccccc2C(=O)N/N=C/c2ccncc2)cc1OC,34,0,22,33,61*,43*,55*,x,53*
Fc1ccc(-n2cc(-c3ccccc3)c3c(=S)nc[nH]c32)cc1,-33,3,65*,24,65*,63*,13,x,33
CCOc1ccccc1NC(=O)CC1NCCNC1=O (stereo not given),10,-11,10,-1,0,14,x,x,x
O=C(Oc1ccccc1C(=O)Nc1ccccc1)c1ccc(Br)c([N+](=O)[O-])c1,-58,10,3,52*,61*,47*,51*,35*,74*
COc1ccc(C(=O)NNC(=O)c2ccccn2)cc1,42,-1,4,33,51*,52*,40*,x,42*
CCOc1cccc(CNc2ccc(O)cc2)c1OCc1ccc(Cl)cc1,13,11,7,21,60*,43*,32*,x,59*
CCOC(=O)c1c(N)c2cc([N+](=O)[O-])cnc2n1C,x,2,39,0,-2,5,x,x,x
O=C(Nc1cccnc1)c1ccc(Cl)c(S(=O)(=O)N2CCOCC2)c1,-33,-1,-1,-10,-4,2,x,x,x
CC(=O)Nc1ccc(O)cc1,7,-20,x,-9,-14,-18,x,x,x
COc1cc(C(C[N+](=O)[O-])c2c(-c3ccccc3)cc3ccccn23)cc(OC)c1OC (stereo not given),-2,-13,-1,34,54*,41*,33*,x,69*
CN1CCN(c2oc(-c3ccco3)nc2S(=O)(=O)c2ccccc2)CC1,12,-7,0,-13,7,6,x,x,x
O=C(/C=C/c1ccccc1)/C=C/c1ccccc1,16,5,-8,53*,59*,48*,49*,-29,67*
N#CC(c1ccccc1O)N1N=C(c2ccccc2)CC1c1ccccc1 (stereo not given),11,3,6,27,23,-39,x,x,x
Cc1ccc(NC(=S)NCCSc2ccc(Cl)cc2)cc1,-5,8,8,32,36,38,x,x,x
CC1(C)Cc2ccccc2-c2nc3n(c(=O)c21)CCCS3,-19,9,-10,26,51*,42*,33*,x,60*
O=C1OC(c2ccc(Br)cc2)=N/C1=C\c1ccco1,8,1,8,45*,58*,57*,26,10,44*
Cc1ccc(C(=O)/C=C/c2c[nH]c3ccccc23)cc1,-29,20,2,36,80*,44*,23,x,44*
Cn1c(C(=O)Nc2ccccc2)cc2sccc21,11,-11,-5,30,37,-7,x,x,x
COc1ccc(S(=O)(=O)N(CC(=O)NC2CC2)C2CCCCC2)cc1Cl,6,3,-1,2,18,17,x,x,x
CC(Oc1ccc(Br)cc1)C(=O)Nc1nc(-c2ccccn2)cs1 (stereo not given),x,13,87*,37,70*,45*,19,x,50*
N#C/C(=C\c1c(Cl)cccc1Cl)c1nc2ccccc2o1,-45,5,2,40*,62*,73*,75*,-15,74*
SMILES,PfHsp90 set2,ATG4B inh,SKKanGAS inh,TIM10 inh,tim23-1 inh,tim10-1 inh,tim10-1 conf,TIM10 conf,tim23-1 confirm
CCOC(=O)c1c(C)oc2c1C(=O)c1ccccc1C2=O,-32,-13,x,73*,79*,72*,74*,64*,94*
COc1ccc(C(=O)N2CCN(CCCc3ccccc3)CC2)cc1OC,-6,1,8,4,10,7,x,x,x
Cc1ccc(C(=O)/C=C/c2cn(CN3CCN(C)CC3)c3ccccc23)cc1,-11,-6,-7,60*,56*,52*,38*,55*,-93
Nc1nonc1-n1nnc(C(=O)N/N=C/c2cc(Br)ccc2O)c1CNc1ccccc1,40,3,108*,48*,51*,61*,-6,54*,54*
Cc1nc(SCc2nc3ccc(Cl)cc3[nH]2)c2oc3ccccc3c2n1,4,-16,x,-1,45,21,x,x,x
COc1ccc(-c2cc(C(=O)NCc3cccnc3)no2)cc1,-22,2,-7,-22,-1,6,x,x,x
O=C1NN=C(c2ccc(Cl)cc2)CC1c1cccc(Cl)c1 (stereo not given),x,25,16,7,56*,41*,27,x,54*
COc1ccc(/C=N/NC(=O)c2nn(C)cc2Br)cc1CSCc1ccco1,-11,-1,0,26,52*,44*,20,x,47*
O=C(Nc1ccc(Cl)cc1)ON=C1CCCC1,-1,10,2,82*,64*,43*,28,-21,41*
NC(=NC(=O)c1ccc(OCC(F)(F)F)nc1)c1ccc(Cl)cc1,-4,-9,-3,18,56*,68*,48*,x,42*
Cc1ccc(SC(C)C(=O)Nc2ccccc2-c2ccccc2)cc1 (stereo not given),-30,31,-10,9,28,7,x,x,x
Cc1ccc(C(NC(=O)N2CCN(C)CC2)C(Cl)Cl)cc1F (stereo not given),40,2,-10,6,11,7,x,x,x
COc1ccc(C2CC(c3ccccc3O)=NN2c2ccccc2)cc1 (stereo not given),-7,-4,14,9,2,8,x,x,x
